Most compounds without a hit are left out; they make up all but 6.2% or so of the library.
Lassa entry inh – Lassa virus entry inhibition | Lassa virus pseudotype entry inhibition, cell reporter | Potency, µM (highest dose often 37.9 µM), without a hit: top-dose activity change, negative = inhibition, usual class: inhibitors | hit rate 1.2% among 300,000; calls by dose curve; tested in HEK293 cells; note: potency is the fitted concentration of half-maximal effect; nearly all actives have a fitted effect of over 50% in size
HCMV antiviral – blocks human cytomegalovirus replication | HFF cells, HCMV-luciferase reporter, 72 h; hits give low values | activity change, negative = inhibition, % at 57.5 µM | hit rate 4.5% among 410,000 | AID 1259415; in the data active = activity change below about -60%; inconclusive = no clear call, values can overlap the other calls; inactive = above about -39%
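Inhibition of viral replication was scored as loss of reporter luminescence in HFFs infected with HCMV-luciferase (MOI 1 PFU/cell) for 72 h; compounds tested at 2 doses, normalized to buffer and Salinomycin controls.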
Marburg entry inh – inhibitors of Marburg virus binding or cell entry; Marburg virus pseudotyped entry inhibition, cell reporter; Potency, µM (top dose mostly 37.8 µM), for inactives: at the highest dose activity change, negative = inhibition, most hits filed as inhibitors; hit rate 1.8% among 300,000; calls by dose curve; tested in HEK293 cells; note: potency is the fitted concentration of half-maximal effect
FMDV antiviral – foot and mouth disease virus antiviral activity | FMDV antiviral cell-based qHTS | Potency, µM (highest dose often 57.9 µM), for the others: top-dose activity change, negative = inhibition, actives largely listed as inhibitors | hit rate 1.2% among 410,000; calls by dose curve; tested in HEK293T cells; note: read-out not given here; potency is the fitted concentration of half-maximal effect; nearly all actives have a fitted effect of over 45% in size
An asterisk follows results filed as active; ? = inconclusive; / = no result given; ! = not confirmed by another sample; [ ] = remark or other dose. % is set by controls: 0 for no effect and ±100 for the full control effect.

SMILES	Lassa entry inh	HCMV antiviral	Marburg entry inh	FMDV antiviral
CC(=O)N1CCOc2ccc(S(=O)(=O)NCC3CCC(C(=O)Nc4ccc(C)cn4)CC3)cc21 (stereo not drawn)	?	-68*	?	?
COc1ccc(C(=O)N2CCC(c3nc(-c4ccc(S(=O)(=O)N5CCCC5)cc4)no3)CC2)cc1	-24%[46.1 µM]	-81*	?	-24%
COc1ccc(S(=O)(=O)N2CCCCCC2)cc1N(C)S(=O)(=O)c1ccc(Cl)cc1	-42%	-60*	?	/
Cc1cccc(S(=O)(=O)NC(=O)C2(C)CCN2C(=O)C2(c3ccc(Cl)cc3)CCC2)c1 (stereo not drawn)	/	-33	/	12%
COc1ccccc1/C=C/C=N/n1c(-c2ccco2)n[nH]c1=S	0%	2	?	7%
Cc1nc(Cl)sc1C(=O)Nc1ccc(C(F)(F)F)cc1	/	33	/	-15%
COc1ccc(-c2nc(-c3ccc4c(c3)OCO4)[nH]c2-c2ccc(OC)cc2)cc1	?	-102*	?	?
CCC(Oc1ccccc1F)C(=O)N1CCC(c2nc3ccccc3s2)CC1 (stereo not drawn)	-4%[46.1 µM]	-27	?	25µM*
Cc1cccc(C(=O)OCC(=O)NC2CCCCCCC2)c1	/	-64*	/	17%
O=S(=O)(Nc1cccc(-c2cn3cccnc3n2)c1)c1ccc(-c2ccccc2)cc1	10%	-77*	-20%	0%
O=C(CCCO)NNc1c2ccccc2nc2ccccc12	-5%	-21	8%[46.1 µM]	-3%
COc1cccc(NS(=O)(=O)c2cc3c(cc2C)N(C)CCO3)c1	/	-8	/	55%
CCOC(=O)C(CC)(CC)C(=O)/C=C/c1cccc(Br)c1	?	-75*	?	22µM*
CCC(CNc1cc(OC)cc2cccnc12)NC1CCCCC1 (stereo not drawn)	/	-23	/	-19%
CN(C)C(=O)c1noc2cc([N+](=O)[O-])ccc12	-4%	59	-3%	10%
O=C(NCc1cccnc1)c1cccc(S(=O)(=O)N2CCCCC2)c1	10%	-81*	-7%	-16%
CCNC(=O)NC1c2ccccc2CSc2ccccc21 (stereo not drawn)	-22%[46.1 µM]	-12	?	-23%
COC(=O)c1sc(NC(=O)c2cc(-c3ccccc3)nc3ccccc23)c(C#N)c1C	?	-97*	?	3.2µM*
CN(C)c1nc2c(c(=O)[nH]c(=O)n2C)n1CCOc1ccccc1	/	56	/	-17%
CCOC(=O)N1CCN(c2c(NCC3CCN(Cc4cccc(C)c4)CC3)c(=O)c2=O)CC1	/	1	6%	-6%
CCN(CC)CCC(O)(c1ccccc1)C1CCCCC1 (stereo not drawn)	/	32	/	-17%
CCc1ccc(C(C)NC(=O)/C(C#N)=C\c2cn[nH]c2-c2ccccc2)cc1 (stereo not drawn)	?	-22	?	?
Cc1nc(Nc2ccc(Cl)c(Cl)c2)sc1C(=O)Nc1ccccc1	?	-89*	?	-21%
O=C1c2ccccc2C(=O)N1Nc1ccccc1	-19%	4	?	0%
Cc1cccc(Nc2nc(N)nc(N)c2S(=O)(=O)c2ccccc2)c1	-22%[46.1 µM]	-103*	?	-11%
SMILES	Lassa entry inh	HCMV antiviral	Marburg entry inh	FMDV antiviral
O=c1onc(-c2ccccc2)n1Cc1ccc([N+](=O)[O-])cc1	/	-75*	/	-11%
Clc1ccc(C2[C@H]3CN(Cc4cccnc4)[C@H](c4ccccc4)C34CC2(c2ccccc2)C4)cn1 (stereo partly drawn)	/	8	/	?
CC(=O)c1ccc(NC(=O)C2CCCN2S(=O)(=O)c2ccc(F)cc2)cc1 (stereo not drawn)	/	11	/	-2%
COc1ccc(NC(=O)C2CCC(C(C)(C)C)CC2)cc1S(=O)(=O)N1CCCCC1 (stereo not drawn)	?	-86*	11µM*	18µM*
CCOCC(=O)Nc1c(C(=O)Nc2ccc3c(c2)OCCO3)oc2ccccc12	?	-96*	?	24%
CC(=O)Nc1ccc(NC(=O)c2ccc(COc3ccc(Cl)cc3Cl)o2)cc1	1%[46.1 µM]	-23	?	-21%
COc1ccnc(Oc2ccc(F)cc2)c1C(=O)N/C=N/OCc1ccc(Cl)cc1Cl	0%	21	13µM*	/
O=C1c2ccccc2S(=O)(=O)c2cc(C(=O)N3CCN(c4ccccc4)CC3)ccc21	/	47	/	-12%
Nc1c(Cl)ncnc1N/N=C/c1ccccn1	2.5µM*	-99*	?	-10%
CC1CCCN(C(=O)c2ccc3c(=O)n(Cc4ccc5c(c4)OCO5)c(=S)[nH]c3c2)C1 (stereo not drawn)	-27%	-87*	-20%	?
CCOC(=O)c1ccc(NC(=O)CCc2nc(-c3ccccc3Cl)no2)cc1	?	-33	?	-9%
COc1cc(/C=N/NC(=O)c2cc(-c3cccs3)nc3ccccc23)ccc1O	/	-21	/	-21%
C[C@H](N)c1nnc(SCc2ccc(Cl)cc2Cl)o1	15%	14	?	-8%
